# Structures can show the parent of a compound that is named as a salt. ± gives the standard deviation.
# What was measured:
# THP-1 = THP-1 cell loss relative to DMSO control; higher = more host cell loss (toxicity); extreme values may be limits of the assay; settings: 10 µM; 4 days; infection: M. tuberculosis H37Rv
# Description: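 OICR kinase inhibitor library screened in duplicate at 10 uM against M. tuberculosis-infected THP-1 macrophages, 4 days at 37 C. THP-1 cell loss (cytotoxicity or loss of adherence) was quantified from Hoechst-stained nuclei counts by high-content imaging and normalised to the 1% DMSO control; 100 = complete loss of host cells.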
# [1] = test system: THP-1 macrophages infected with Mycobacterium tuberculosis H37Rv; assay: intracellular M.tb growth inhibition relative to DMSO (0) and 4 uM bedaquiline (100); higher = stronger inhibition of intracellular bacterial growth; settings: 10 µM; 4 days
# Description: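 OICR kinase inhibitor library screened in duplicate at 10 uM against THP-1 macrophages (PMA-differentiated) infected with M. tuberculosis H37Rv-pTEC27 (tdTomato RFP), 4 days at 37 C. Rows with complete host cell loss (placeholder inhibition 0, cell loss 100) were removed.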
Compound,THP-1 cell loss (THP-1) [%],intracellular M.tb growth inhibition [1] [%]
COc1ccc(OC)c2c(=S)c3ccccc3[nH]c12,9.79 ± 3.8,-14.9 ± 44
O=c1[nH]ccc2c(S(=O)(=O)N3CCCNCC3)cccc12 [HA 1100 hydrochloride],0,-142 ± 180
Cc1ccc(NC(=O)c2ccc(CN3CCN(C)CC3)cc2)cc1Nc1nc(-c2cccnc2)cs1 [Masitinib mesylate],62.9 ± 7.5,95.5 ± 1.8
Cc1cccc(-c2[nH]c(C(C)(C)C)nc2-c2ccc3c(c2)OCO3)n1,74 ± 1.8,-67.3 ± 53
NC(=O)c1ccc2[nH]ccc2c1,50 ± 71,–
C[S+]([O-])c1ccc(-c2nc(-c3ccc(F)cc3)c(-c3ccncc3)[nH]2)cc1 (centres undefined),22.7 ± 8.7,14.3 ± 12
O=C(Nc1nc2ccccc2n1CCN1CCOCC1)c1cccc([N+](=O)[O-])c1 [IRAK-1/4 Inhibitor I],2.5 ± 3.5,13.1 ± 7.2
c1cc(-c2cnn3cc(-c4ccc(OCCN5CCCCC5)cc4)cnc23)ccn1 [Dorsomorphin dihydrochloride],100,–
NCC(=O)Nc1ccc(-n2nc(C(F)(F)F)cc2-c2ccc3c(ccc4ccccc43)c2)cc1,33.1 ± 2.5,92.3 ± 8.1
O=C(O)c1cc(N(Cc2ccccc2O)Cc2cc(O)ccc2O)ccc1O [Lavendustin A],4.39 ± 6.2,–
O=C(Nc1cccc(Nc2ncc(Br)c(NCCc3cnc[nH]3)n2)c1)N1CCCC1,36 ± 15,-256 ± 330
FC(F)c1nc2ccccc2n1-c1nc(N2CCOCC2)nc(N2CCOCC2)n1,35.9 ± 1.9,-26.3 ± 5.5
O=C(c1ccc(Nc2nccc(-c3cc4ccccc4s3)n2)cc1)N1CCC(N2CCCC2)CC1,100,–
COc1cc(/C=C(\C#N)C(N)=O)cc(CSc2nc3ccccc3s2)c1O,3 ± 4.2,21 ± 6.4
CN(C)c1cc2c(Nc3ccc4c(cnn4Cc4ccccc4)c3)ncnc2cn1,62.6 ± 18,43.5 ± 9.2
O=C1NCCc2[nH]c(-c3ccncc3)cc21,100,–
CO[C@H]1C[C@@H]2CC[C@@H](C)[C@@](O)(O2)C(=O)C(=O)N2CCCC[C@H]2C(=O)O[C@H]([C@H](C)C[C@@H]2CC[C@@H](OCCO)[C@H](OC)C2)CC(=O)[C@H](C)/C=C(\C)[C@@H](O)[C@@H](OC)C(=O)[C@H](C)C[C@H](C)/C=C/C=C/C=C/1C [Everolimus],22 ± 0.045,3.03 ± 13
Cc1[nH]c(/C=C2\C(=O)Nc3ccc(S(=O)(=O)Cc4c(Cl)cccc4Cl)cc32)c(C)c1C(=O)N1CCC[C@@H]1CN1CCCC1,19.1 ± 12,51 ± 13
N#CC(c1ccnc(NCCc2cccnc2)n1)c1nc2ccccc2s1 (centres undefined),100,–
Cc1ccc(NC(=O)c2ccc(CN3CCN(C)CC3)cc2)cc1Nc1nccc(-c2cccnc2)n1 [Imatinib Mesylate],9.14 ± 13,54.9 ± 5
O=c1cc(N2CCOCC2)oc2c(-c3ccccc3)cccc12,59.5 ± 13,–
COc1cc2nccc(Oc3ccc(NC(=O)C4(C(=O)Nc5ccc(F)cc5)CC4)cc3)c2cc1OC,83.9 ± 4.8,94.8 ± 23
CC(C)(C)c1nc2c3cc[nH]c(=O)c3c3cc(F)ccc3c2[nH]1 [Merck-5],46.3 ± 11,–
CC(C)[C@H](CO)Nc1nc(Nc2ccc(C(=O)O)c(Cl)c2)c2ncn(C(C)C)c2n1 [Purvalanol B],1.78 ± 2.5,–
Cc1cc(C)c(/C=C2\C(=O)Nc3ccccc32)[nH]1,34.2 ± 39,8.19 ± 12

Compound,THP-1 cell loss (THP-1) [%],intracellular M.tb growth inhibition [1] [%]
COCC(=O)NC/C=C/c1ccc2ncnc(Nc3ccc(Oc4ccc(C)nc4)c(C)c3)c2c1,25.9 ± 5.7,–
Cc1ccc(NC(=O)c2cccc(C(C)(C)C#N)c2)cc1Nc1ccc2ncn(C)c(=O)c2c1,100,–
C=CC[C@@H]1/C=C(\C)C[C@H](C)C[C@H](OC)[C@H]2O[C@@](O)(C(=O)C(=O)N3CCCC[C@H]3C(=O)O[C@H](/C(C)=C/[C@@H]3CC[C@@H](O)[C@H](OC)C3)[C@H](C)[C@@H](O)CC1=O)[C@H](C)C[C@@H]2OC,0,–
Fc1ccc(Cl)cc1-c1nc(Nc2ccncc2)c2nccnc2n1,7.31 ± 3.9,36.5 ± 10
O=C(O)c1ccc2c3c1cccc3c(=O)n1c3ccccc3nc21 [STO-609 acetic acid],35.7 ± 5.5,-29.1 ± 36
COc1cc(CCc2cc(NC(=O)c3ccc(N4CC(C)NC(C)C4)cc3)n[nH]2)cc(OC)c1 (centres undefined),45.7 ± 11,-216 ± 180
CNC(=O)c1cc(Oc2ccc(NC(=O)Nc3ccc(Cl)c(C(F)(F)F)c3)c(F)c2)ccn1,43.8 ± 13,50.6 ± 65
O=C1Cc2c([nH]c3ccc(Br)cc23)-c2ccccc2N1 [Kenpaullone],100,–
NC(=O)c1ccc(-c2nc(-c3ccccn3)c(-c3ccc4c(c3)OCO4)[nH]2)cc1,0.126 ± 0.18,17.9 ± 36
Cc1ccc2c(=O)c3ccccc3n(CCCN)c2c1C,100,–
COc1cc2ncnc(Nc3ccc(Oc4ccccc4)cc3)c2cc1OC,0,41.9 ± 47
COc1cc2nccc(Oc3ccc(NC(=O)Nc4cc(C)on4)c(Cl)c3)c2cc1OC,27.4 ± 5,-5.89 ± 83
COc1cc(Nc2ncc(F)c(Nc3ccc4c(n3)N(COP(=O)(O)O)C(=O)C(C)(C)O4)n2)cc(OC)c1OC,59.6 ± 57,11 ± 16
COc1cccc2cc(-c3nc([C@H]4CC[C@H](C(=O)O)CC4)n4ncnc(N)c34)[nH]c12 [OSI-027 hydrochloride],51.2 ± 4.5,-318 ± 370
Oc1cccc(-c2nc(N3CCOCC3)c3oc4ncccc4c3n2)c1,24.3 ± 3.9,-62.7 ± 17
NS(=O)(=O)c1nn2cc(-c3ccccc3)nc2s1,5.48 ± 7.7,42.3 ± 16
Nc1nc(Nc2ccc(S(N)(=O)=O)cc2)nn1C(=S)Nc1c(F)cccc1F [Cdk1/2 Inhibitor III],5.81 ± 8.1,-193 ± 240
O=C(Nc1cc(C(F)(F)F)cc(C(F)(F)F)c1)c1cc(Cl)ccc1O,53 ± 46,64.7 ± 16
O=c1[nH]nc(Sc2ncc([N+](=O)[O-])s2)n1-c1ccc2c(c1)OCCO2,31.1 ± 44,-22.3 ± 6
C=CC(=O)Nc1cccc(Oc2nc(Nc3ccc(N4CCN(C)CC4)cc3OC)ncc2Cl)c1,42.4 ± 7.4,-39 ± 120
CN(C)Cc1cccc(N=C(c2ccccc2)c2c(O)[nH]c3cc(C(=O)N(C)C)ccc23)c1,23.9 ± 0.5,-213 ± 320
Cc1cc(Nc2ncc3cc(-c4c(Cl)cccc4Cl)c(=O)n(C)c3n2)ccc1F,88.1 ± 17,4.79 ± 6.8
NC1(c2ccc(-c3nc4ccn5c(=O)[nH]nc5c4cc3-c3ccccc3)cc2)CCC1,34.3 ± 6.7,-62.1 ± 130
CS(=O)(=O)N1CCN(Cc2cc3nc(-c4cccc5[nH]ncc45)nc(N4CCOCC4)c3s2)CC1 [GDC-0941 bismesylate],38 ± 2.2,56 ± 26
Cc1ccc(NC(=O)c2ccc(CN3CCN(C)CC3)cc2)cc1Nc1nccc(-c2cccnc2)n1 [Imatinib (free base)],3.31 ± 4.7,33.2 ± 16

Compound,THP-1 cell loss (THP-1) [%],intracellular M.tb growth inhibition [1] [%]
Oc1cccc(-c2nc(N3CCOCC3)c3sccc3n2)c1 [PI3-Kinase a Inhibitor 2],62 ± 6.5,-170 ± 240
COc1cc2/c(=N/c3ccc(Br)cc3F)nc[nH]c2cc1OCC1CCN(C)CC1 [Vandetanib],40.7 ± 6.5,64.1 ± 6.5
Nc1ncnc2nc(-c3ccc(N4CCOCC4)nc3)cc(-c3cccc(Br)c3)c12 [ABT-702 dihydrochloride],24.4 ± 13,29.6 ± 24
NC(=O)Nc1cc(-c2cccc(F)c2)sc1C(=O)N[C@H]1CCCNC1,84.2 ± 22,-218 ± 310
Cc1cc(Nc2cc(C)c(C#N)c(NC(C)CCCC(C)(C)O)n2)n[nH]1 (centres undefined) [TC-A 2317 hydrochloride],19.1 ± 1,-257 ± 200
Cc1c(NC(=O)OC[C@@H]2COCCN2)cn2ncnc(Nc3ccc4c(cnn4Cc4cccc(F)c4)c3)c12,16.7 ± 9.5,48.3 ± 10
Cn1cc(/C=C2\C(=O)Nc3cccnc32)c2ccccc21,41.8 ± 0.73,-49.9 ± 14
Cc1ccccc1C(=O)c1ccc(Nc2ccc(Br)cc2N)cc1Cl,16.5 ± 23,20.1 ± 14
CCn1c(-c2nonc2N)nc2c(C#CC(C)(C)O)ncc(OC[C@H]3CCCNC3)c21,15.8 ± 3.6,-124 ± 170
CC[C@H](CO)Nc1nc(NCc2ccccc2)c2ncn(C(C)C)c2n1 [Roscovitine],53.5 ± 2.5,-23.1 ± 47
COc1cc2ncnc(Nc3cccc(Cl)c3)c2cc1OC [Tyrphostin AG 1478 mesylate],41.5 ± 9.7,2.11 ± 14
OCCn1cc(-c2ccc3c(c2)CC/C3=N\O)c(-c2ccncc2)n1,9.27 ± 7.9,-91.1 ± 160
COc1ccc(-c2ccc3c(N4CCOC[C@@H]4C)nc(N4CCOC[C@@H]4C)nc3n2)cc1CO,40.8 ± 2.5,-202 ± 240
COc1nccc(-c2c(-c3ccc(F)cc3)ncn2C2CCNCC2)n1,4.97 ± 0.45,-58.3 ± 93
O=C(NC1CCNCC1)c1n[nH]cc1NC(=O)c1c(Cl)cccc1Cl,90.2 ± 14,29.6 ± 42
Nc1ncnc(Nc2ccc(OCc3ccccc3)c(Cl)c2)c1/C=N/OCCN1CCOCC1,38.7 ± 4.5,55.9 ± 12
Cn1c2ccccc2c2c3c(c4c5ccccc5n(CCC#N)c4c21)CNC3=O,32.2 ± 18,-29.9 ± 36
NCc1ccc(Nc2ncc(F)c(Nc3ccccc3)n2)cc1 [Dianilinopyrimidine_01],88.5 ± 16,99.2 ± 230
CN1CCC(COc2cnc(-c3cccc(Cn4nc(-c5cccc(C#N)c5)ccc4=O)c3)nc2)CC1,90.4 ± 14,48.3 ± 68
CC#CC(=O)Nc1ccc2ncnc(Nc3cccc(Br)c3)c2c1,89.6 ± 15,3.12 ± 4.4
CO[C@@H]1[C@H](N(C)C(=O)c2ccccc2)C[C@H]2O[C@]1(C)n1c3ccccc3c3c4c(c5c6ccccc6n2c5c31)C(=O)NC4,30.8 ± 4.7,60.7 ± 13
CC(C)(C)c1cc(NC(=O)Nc2ccc(-c3cn4c(n3)sc3cc(OCCN5CCOCC5)ccc34)cc2)no1,82.1 ± 1.3,85.7 ± 43
NC(=O)Nc1sc(-c2ccc(F)cc2)cc1C(N)=O,–,-19 ± 13
CS(=O)(=O)c1cccc(CNc2nc(Nc3ccc4c(c3)CCC(=O)N4)ncc2C(F)(F)F)c1,56.3 ± 6,-96.4 ± 26
FC(F)(F)c1ccc(/C=C/c2nc(COc3ccc(CCCCn4ccnn4)cc3)co2)cc1 [Mubritinib],–,-50.5 ± 170

# Reference: the supplement of paper PMC7530171
